Experiment in all cases: PBM; 200 nM protein, PBS
Conditions in all cases: dsDNA, one strand shown

For test [1], the target named is T1, VENTX (Homo sapiens, UniProt O95231 78-163, R121Q).
T1 sequence: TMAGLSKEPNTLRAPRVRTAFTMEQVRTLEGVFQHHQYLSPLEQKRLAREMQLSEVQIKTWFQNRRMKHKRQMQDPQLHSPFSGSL

The target of a further test is ALX4 (Homo sapiens, UniProt Q9H161 200-286).
For test [2], the target named is T2, PAX4 (Homo sapiens, UniProt O43316 9-242, R200K).
T2 sequence: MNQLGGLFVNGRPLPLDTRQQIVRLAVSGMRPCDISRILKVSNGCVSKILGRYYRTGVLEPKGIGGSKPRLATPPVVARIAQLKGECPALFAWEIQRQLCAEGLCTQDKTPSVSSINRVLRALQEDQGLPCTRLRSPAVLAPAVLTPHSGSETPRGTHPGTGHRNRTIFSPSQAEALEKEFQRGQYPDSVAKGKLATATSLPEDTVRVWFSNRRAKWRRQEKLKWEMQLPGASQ

The target in test [3] is PRRX1 (Homo sapiens, UniProt P54821 80-166, F113S).
PRRX1 (Homo sapiens, UniProt P54821 80-166, F113S), sequence (P54821 80-166 F113S): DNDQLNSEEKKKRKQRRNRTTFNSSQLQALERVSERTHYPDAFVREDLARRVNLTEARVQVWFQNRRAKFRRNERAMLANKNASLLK
Test [4] addresses T3, VENTX (Homo sapiens, UniProt O95231 78-163, Y115F).
T3 sequence: T1 sequence with Y38F, Q44R

In test [5] the target is T4, PAX4 (Homo sapiens, UniProt O43316 9-242).
T4 sequence: T2 sequence with K192R

Test [6] deals with HOXA4 (Homo sapiens, UniProt Q00056 201-287, R217L).
HOXA4 (Homo sapiens, UniProt Q00056 201-287, R217L), sequence (Q00056 201-287 R217L): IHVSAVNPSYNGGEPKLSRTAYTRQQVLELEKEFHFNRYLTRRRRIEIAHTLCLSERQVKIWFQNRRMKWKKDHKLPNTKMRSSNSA
The target in test [7] is T5, PAX4 (Homo sapiens, UniProt O43316 9-242, R200Q).
T5 sequence: T2 sequence with K192Q

In test [8] the target is T6, PAX4 (Homo sapiens, UniProt O43316 9-242, F177V).
T6 sequence: T2 sequence with F169V, K192R

Test [9] has as its target T7, PAX4 (Homo sapiens, UniProt O43316 9-242, F177Y).
T7 sequence: T2 sequence with F169Y, K192R

The target of test [10] is HOXA4 (Homo sapiens, UniProt Q00056 201-287, W262F).
HOXA4 (Homo sapiens, UniProt Q00056 201-287, W262F), sequence (Q00056 201-287 W262F): as the sequence (Q00056 201-287 R217L) above, with L17R, W62F counted along it
Test [11] addresses PRRX1 (Homo sapiens, UniProt P54821 80-166).
The target in test [12] is MSX2 (Homo sapiens, UniProt P35548 130-214).
MSX2 (Homo sapiens, UniProt P35548 130-214), sequence (P35548 130-214): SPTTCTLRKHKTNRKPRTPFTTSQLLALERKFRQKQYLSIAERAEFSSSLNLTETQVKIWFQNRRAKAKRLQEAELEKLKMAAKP
Test [13] deals with MSX2 (Homo sapiens, UniProt P35548 130-214, F161Y).
MSX2 (Homo sapiens, UniProt P35548 130-214, F161Y), sequence (P35548 130-214 F161Y): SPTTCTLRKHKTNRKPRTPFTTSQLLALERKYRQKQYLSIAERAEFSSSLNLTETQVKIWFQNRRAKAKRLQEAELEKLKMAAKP
Test [14] deals with HOXA2 (Homo sapiens, UniProt O43364 129-215, R185T).
HOXA2 (Homo sapiens, UniProt O43364 129-215, R185T), sequence (O43364 129-215 R185T): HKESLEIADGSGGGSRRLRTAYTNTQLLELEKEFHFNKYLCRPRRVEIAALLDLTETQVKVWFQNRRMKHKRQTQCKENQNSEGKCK
For test [15], the target named is VAX1 (Homo sapiens, UniProt Q5SQQ9 86-172, T142I).
VAX1 (Homo sapiens, UniProt Q5SQQ9 86-172, T142I), sequence (Q5SQQ9 86-172 T142I): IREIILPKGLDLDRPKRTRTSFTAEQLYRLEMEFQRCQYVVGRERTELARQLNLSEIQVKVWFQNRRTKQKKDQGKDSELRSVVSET
Test [16] deals with VAX1 (Homo sapiens, UniProt Q5SQQ9 86-172, K157R).
VAX1 (Homo sapiens, UniProt Q5SQQ9 86-172, K157R), sequence (Q5SQQ9 86-172 K157R): as the sequence (Q5SQQ9 86-172 T142I) above, with I57T, K72R counted along it
Test [17] concerns the target HOXA2 (Homo sapiens, UniProt O43364 129-215, R185K).
The next test addresses HOXB4 (Homo sapiens, UniProt P17483 148-234, V174I).

Numbering of substitutions follows the chain as printed.

PRRX1 (Homo sapiens, UniProt P54821 80-166), sequence (P54821 80-166): as the sequence (P54821 80-166 F113S) above, with S34F counted along it
ALX4, sequence (Q9H161 200-286): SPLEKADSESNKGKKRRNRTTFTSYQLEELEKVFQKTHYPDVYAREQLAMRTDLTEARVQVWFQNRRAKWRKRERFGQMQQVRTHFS
HOXA2 (Homo sapiens, UniProt O43364 129-215, R185K), sequence (O43364 129-215 R185K): as the sequence (O43364 129-215 R185T) above, with T57K counted along it
HOXB4, sequence (P17483 148-234 V174I): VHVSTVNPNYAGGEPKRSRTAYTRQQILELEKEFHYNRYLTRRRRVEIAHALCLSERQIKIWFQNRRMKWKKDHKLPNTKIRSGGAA

AATTAACG: the binding signal with VENTX [1] was 11.7 upbm affinity estimate (log intensity, higher = more binding, comparable within an allelic series); with ALX4 it was 13.9 upbm affinity estimate (log intensity, higher = more binding, comparable within an allelic series); with PAX4 [2] it was 11.6 upbm affinity estimate (log intensity, higher = more binding, comparable within an allelic series); with PRRX1 [3] it was 11.1 upbm affinity estimate (log intensity, higher = more binding, comparable within an allelic series); with VENTX [4], 11.5 upbm affinity estimate (log intensity, higher = more binding, comparable within an allelic series); in the test with PAX4 [5], 12.2 upbm affinity estimate (log intensity, higher = more binding, comparable within an allelic series). For the same sequence, the binding signal with HOXA4 [6] is 12.1 upbm affinity estimate (log intensity, higher = more binding, comparable within an allelic series); in the test with PAX4 [7], 12 upbm affinity estimate (log intensity, higher = more binding, comparable within an allelic series); in the test with PAX4 [8], 10.6 upbm affinity estimate (log intensity, higher = more binding, comparable within an allelic series); with PAX4 [9], 11 upbm affinity estimate (log intensity, higher = more binding, comparable within an allelic series); with HOXA4 [10], 11.6 upbm affinity estimate (log intensity, higher = more binding, comparable within an allelic series); with PRRX1 [11] it was 13.3 upbm affinity estimate (log intensity, higher = more binding, comparable within an allelic series).

AATTAAAT: the binding signal was 13.9 upbm affinity estimate (log intensity, higher = more binding, comparable within an allelic series) in the test with ALX4; 11.8 upbm affinity estimate (log intensity, higher = more binding, comparable within an allelic series) with PAX4 [2]; 11.3 upbm affinity estimate (log intensity, higher = more binding, comparable within an allelic series) with PRRX1 [3]; 12.3 upbm affinity estimate (log intensity, higher = more binding, comparable within an allelic series) with PAX4 [5]; 12.2 upbm affinity estimate (log intensity, higher = more binding, comparable within an allelic series) with PAX4 [7]; 10.8 upbm affinity estimate (log intensity, higher = more binding, comparable within an allelic series) in the test with PAX4 [8]. In addition, the binding signal is 13.6 upbm affinity estimate (log intensity, higher = more binding, comparable within an allelic series) with MSX2 [12]; 11.3 upbm affinity estimate (log intensity, higher = more binding, comparable within an allelic series) with PAX4 [9]; 13.1 upbm affinity estimate (log intensity, higher = more binding, comparable within an allelic series) with MSX2 [13]; 11.4 upbm affinity estimate (log intensity, higher = more binding, comparable within an allelic series) in the test with HOXA4 [10]; 13.4 upbm affinity estimate (log intensity, higher = more binding, comparable within an allelic series) with PRRX1 [11].

In the case of GCCAATTA, the binding signal with VENTX [1] is 11.8 upbm affinity estimate (log intensity, higher = more binding, comparable within an allelic series); in the test with ALX4 it was 14 upbm affinity estimate (log intensity, higher = more binding, comparable within an allelic series); with PRRX1 [3] it was 11.2 upbm affinity estimate (log intensity, higher = more binding, comparable within an allelic series); in the test with VENTX [4] it was 11.5 upbm affinity estimate (log intensity, higher = more binding, comparable within an allelic series); with HOXA2 [14] it was 12.6 upbm affinity estimate (log intensity, higher = more binding, comparable within an allelic series); in the test with PAX4 [7], 11.9 upbm affinity estimate (log intensity, higher = more binding, comparable within an allelic series). In addition, the binding signal with MSX2 [12] is 14 upbm affinity estimate (log intensity, higher = more binding, comparable within an allelic series); with MSX2 [13], 13.6 upbm affinity estimate (log intensity, higher = more binding, comparable within an allelic series); with VAX1 [15] it was 12.4 upbm affinity estimate (log intensity, higher = more binding, comparable within an allelic series); with PRRX1 [11], 13.3 upbm affinity estimate (log intensity, higher = more binding, comparable within an allelic series); in the test with VAX1 [16], 12.6 upbm affinity estimate (log intensity, higher = more binding, comparable within an allelic series).

ATAATTGG: the binding signal was 14 upbm affinity estimate (log intensity, higher = more binding, comparable within an allelic series) in the test with ALX4; 11.5 upbm affinity estimate (log intensity, higher = more binding, comparable within an allelic series) with PRRX1 [3]; 11.9 upbm affinity estimate (log intensity, higher = more binding, comparable within an allelic series) with PAX4 [7]; 14.1 upbm affinity estimate (log intensity, higher = more binding, comparable within an allelic series) in the test with MSX2 [12]; 13.7 upbm affinity estimate (log intensity, higher = more binding, comparable within an allelic series) in the test with MSX2 [13]; 13.4 upbm affinity estimate (log intensity, higher = more binding, comparable within an allelic series) with PRRX1 [11].

On to CCAATTAC, for which the binding signal with ALX4 was 13.8 upbm affinity estimate (log intensity, higher = more binding, comparable within an allelic series); with PRRX1 [3], 11.1 upbm affinity estimate (log intensity, higher = more binding, comparable within an allelic series); with MSX2 [12], 13.9 upbm affinity estimate (log intensity, higher = more binding, comparable within an allelic series); in the test with MSX2 [13], 13.5 upbm affinity estimate (log intensity, higher = more binding, comparable within an allelic series); with PRRX1 [11], 13.4 upbm affinity estimate (log intensity, higher = more binding, comparable within an allelic series).

Regarding CAATTACG, the binding signal with HOXA4 [6] was 11.6 upbm affinity estimate (log intensity, higher = more binding, comparable within an allelic series); with MSX2 [12], 13.7 upbm affinity estimate (log intensity, higher = more binding, comparable within an allelic series); in the test with MSX2 [13], 13.4 upbm affinity estimate (log intensity, higher = more binding, comparable within an allelic series); in the test with HOXA4 [10], 10.9 upbm affinity estimate (log intensity, higher = more binding, comparable within an allelic series); in the test with VAX1 [16], 12.3 upbm affinity estimate (log intensity, higher = more binding, comparable within an allelic series).

As to GAGGGGGC, the binding signal with HOXA2 [14] is 7.01 upbm affinity estimate (log intensity, higher = more binding, comparable within an allelic series); with HOXA2 [17] it was 10.1 upbm affinity estimate (log intensity, higher = more binding, comparable within an allelic series).

As to AATTAGCC, the binding signal was 13.8 upbm affinity estimate (log intensity, higher = more binding, comparable within an allelic series) with ALX4; 11.5 upbm affinity estimate (log intensity, higher = more binding, comparable within an allelic series) with PAX4 [2]; 10.7 upbm affinity estimate (log intensity, higher = more binding, comparable within an allelic series) with PRRX1 [3]; 12.1 upbm affinity estimate (log intensity, higher = more binding, comparable within an allelic series) with PAX4 [5]; 11.7 upbm affinity estimate (log intensity, higher = more binding, comparable within an allelic series) in the test with PAX4 [7]; 10.1 upbm affinity estimate (log intensity, higher = more binding, comparable within an allelic series) with PAX4 [8]. For the same sequence, the binding signal was 13.3 upbm affinity estimate (log intensity, higher = more binding, comparable within an allelic series) with MSX2 [12]; 10.5 upbm affinity estimate (log intensity, higher = more binding, comparable within an allelic series) with PAX4 [9]; 12.9 upbm affinity estimate (log intensity, higher = more binding, comparable within an allelic series) with MSX2 [13]; 12.1 upbm affinity estimate (log intensity, higher = more binding, comparable within an allelic series) with VAX1 [15]; 13.2 upbm affinity estimate (log intensity, higher = more binding, comparable within an allelic series) with PRRX1 [11]; 12.1 upbm affinity estimate (log intensity, higher = more binding, comparable within an allelic series) in the test with VAX1 [16].

Turning to CAATTACA, the binding signal in the test with PRRX1 [3] is 10.9 upbm affinity estimate (log intensity, higher = more binding, comparable within an allelic series); with MSX2 [12], 13.7 upbm affinity estimate (log intensity, higher = more binding, comparable within an allelic series); in the test with MSX2 [13], 13.3 upbm affinity estimate (log intensity, higher = more binding, comparable within an allelic series); in the test with PRRX1 [11], 13.2 upbm affinity estimate (log intensity, higher = more binding, comparable within an allelic series).

On to TAATTGAA, for which the binding signal with ALX4 is 13.9 upbm affinity estimate (log intensity, higher = more binding, comparable within an allelic series); with PRRX1 [3], 11.2 upbm affinity estimate (log intensity, higher = more binding, comparable within an allelic series); with HOXA2 [14], 12.5 upbm affinity estimate (log intensity, higher = more binding, comparable within an allelic series); with HOXB4, 13.6 upbm affinity estimate (log intensity, higher = more binding, comparable within an allelic series); in the test with MSX2 [12], 13.6 upbm affinity estimate (log intensity, higher = more binding, comparable within an allelic series); with MSX2 [13], 13.2 upbm affinity estimate (log intensity, higher = more binding, comparable within an allelic series). Moreover, the binding signal with PRRX1 [11] was 13.3 upbm affinity estimate (log intensity, higher = more binding, comparable within an allelic series).

ATTAATGC: the binding signal with PAX4 [2] is 11.7 upbm affinity estimate (log intensity, higher = more binding, comparable within an allelic series); with PAX4 [5] it was 12.1 upbm affinity estimate (log intensity, higher = more binding, comparable within an allelic series); with PAX4 [7] it was 11.7 upbm affinity estimate (log intensity, higher = more binding, comparable within an allelic series); with PAX4 [8], 10.4 upbm affinity estimate (log intensity, higher = more binding, comparable within an allelic series); in the test with PAX4 [9] it was 11 upbm affinity estimate (log intensity, higher = more binding, comparable within an allelic series).

For CAATTAGG, the binding signal with VENTX [1] is 12 upbm affinity estimate (log intensity, higher = more binding, comparable within an allelic series); with VENTX [4], 11.7 upbm affinity estimate (log intensity, higher = more binding, comparable within an allelic series); in the test with HOXA2 [14], 12.9 upbm affinity estimate (log intensity, higher = more binding, comparable within an allelic series); in the test with HOXA2 [17] it was 13 upbm affinity estimate (log intensity, higher = more binding, comparable within an allelic series); with MSX2 [12], 13.8 upbm affinity estimate (log intensity, higher = more binding, comparable within an allelic series); in the test with MSX2 [13], 13.4 upbm affinity estimate (log intensity, higher = more binding, comparable within an allelic series). Besides, the binding signal was 12.8 upbm affinity estimate (log intensity, higher = more binding, comparable within an allelic series) with VAX1 [15] and 12.7 upbm affinity estimate (log intensity, higher = more binding, comparable within an allelic series) with VAX1 [16].

(Values after paper PMC11006913.)
